p53ts 39C tox – qHTS Screen for Compounds that Selectively Target Cancer Cells with p53 Mutations: Cytotoxicity of p53ts Cells at the Nonpermissive Temperature; H1299-p53A138V viability at 39C, ATP luminescence, 24 h; Potency, µM (highest dose often 46.1 µM), usual class: cytotoxic; actives 1.5% (n = 130,000); AID 902, 2007; note: nearly all actives have a fitted effect of over 55% in size
Imprint erasure – qHTS Assay for Compounds that Induce Erasure of Genomic Imprints; mouse ES Peg3-LacZ reporter, beta-gal luminescence, 40 h; actives 0.02% (n = 110,000); Potency, µM (titrated, usually from 60.7 µM), usual class: activators; AID 1948, 2009
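Each well holds 300 Peg3LacZ-Neo (maternal) female ES cells incubated 40 h at 37C, 5% CO2. LacZ is measured by BetaGlo luminescence, with AC50 and maximum efficacy derived from dose-response curves.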
p53ts 32C tox – qHTS Screen for Compounds that Selectively Target Cancer Cells with p53 Mutations: Cytotoxicity of p53ts Cells at the Permissive Temperature; AID 924, 2007; Potency, µM (highest dose often 46.1 µM), most hits filed as cytotoxic; actives 0.93% (n = 130,000); H1299-p53A138V at 32C, ATP luminescence viability, 24 h; note: nearly all actives have a fitted effect of over 55% in size
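H1299-p53 A138V cells (temperature-sensitive p53) exposed 24 h to up to 46 uM compound at 32C, where p53 is wild-type in conformation. Viability read as ATP luminescence and normalised to DMSO and 100 uM tamoxifen. AC50 fitted with the Hill equation.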
Tau fil binding – qHTS Assay for Tau Filament Binding; recombinant tau filaments, thioflavin S fluorescence, 15 h; filaments grown with octadecylsulfate alongside compound; Potency, µM (series often up to 57.1 µM); Microtubule-associated protein tau (Homo sapiens), P10636; AID 596, 2007; actives 2% (n = 71,000);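 note: actives lower thioflavin S fluorescence by blocking filaments or displacing dye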
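Quantitative HTS: thioflavine S signal from ODS-induced tau filaments, excited at 450 nm, emission 510 nm. Conditions: 1 uM tau, 30 uM ODS, 15 h at 37 C, pH 7.4.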
Luciferase inh – qHTS Assay for Inhibitors of Firefly Luciferase | Luciferin 4-monooxygenase (Photinus pyralis), P08659 | purified firefly luciferase, luminescence, 8 min | Potency, µM (series often up to 57.1 µM), usual class: inhibitors | actives 2.2% (n = 72,000) | AID 411, 2009; note: nearly all actives have a fitted effect of over 40% in size
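Inhibition of light generation by firefly luciferase from ATP and luciferin was profiled with concentration-response curves per sample, ATP held at 10 uM within the enzyme's linear range. Plates were read by luminescence after an 8-minute ambient incubation.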
A number is an active result; - = inactive; ? = inconclusive; . = no result shown; [ ] = dose if it differs, or a comment. This is a sample that favours compounds with a hit; in the whole collection about 3.4% have one here. Calls come from the whole dose curve; as a rule, active = well fitted curve in the direction sought with a large enough effect; inconclusive = small, poorly fitted or top-dose-only effect, or another doubt; inactive = no such curve, though single readings can be large; an effect the other way counts as inactive or inconclusive.

SMILES	p53ts 39C tox	Imprint erasure	p53ts 32C tox	Tau fil binding	Luciferase inh
O=C(/C(C=Nc1ccc(Br)cc1)=C(/O)c1ccco1)C(F)(F)F	11.2µM	.	11.2µM	.	.
CCCCCNC(=O)C(C#N)c1nc2ccccc2nc1N1CCCC1 (configuration not stated)	-	-	-	-	-
CCOC(=O)c1cc(-c2ccccc2)sc1N	-	-	-	25µM	-
CC(C)Oc1cccc(-c2cc(C(=O)N3CCN(S(C)(=O)=O)CC3)c3ccccc3n2)c1	?	-	?	-	5.01µM
COc1ccc(OCCn2c(=N)n(CCO)c3ccccc32)cc1	-	-	-	-	-
O=C(Cc1ccccc1)Nc1cccc(N2CCCC2)c1	-	-	-	25µM	-
Nc1nnc(C(=O)c2ccccc2N)s1	?	-	15.8µM	-	-
Cc1ccccc1Nc1c(-c2ccc(N3CCOCC3)cc2)nc2cccc(C)n12	7.94µM	-[10.9 µM]	?	.	.
c1ccc(Nc2nc3ccccc3[nH]2)nc1	-	-	-	-	20µM
COc1ccc(NC2=Nc3ccccc3CC2)cc1	-	-	-	-	20µM
Cc1ccc(/C=N/n2nnnc2N)o1	.	.	.	.	-
Cc1ccc(-n2ncc3c(NCCc4ccccc4)ncnc32)cc1Cl	?	-[10.9 µM]	?	.	.
CCCCCCOC(=O)C(C#N)c1nc2ccccc2nc1N1CCN(CC)CC1 (configuration not stated)	?	-	?	1µM	-
CCCNC(=O)C1=CC(c2ccc3c(c2)OCO3)=NS(=O)(=O)N1C	-	-[10.9 µM]	-	.	.
CC(C)OCc1cc(CN2CCN(c3ccccc3)CC2)c(O)c2ncccc12	-	-[10.9 µM]	-	.	.
O=C(Nc1ccc2oc(-c3cccnc3)nc2c1)c1cccnc1	-	-	-	-	-
COc1ccc(-c2c(C)nn(-c3ccccc3)c2N)cc1OC	-	.	-	.	.
Cc1cc(C)nc(Nc2nc3ccccc3[nH]2)n1	-	-	-	-	-
O=C(Nc1c(F)cc(F)cc1Br)c1ccco1	-	-	-	16µM	-
Cc1cccc(C2C=C(c3ccc(F)cc3)Nc3nc4ccccc4n32)c1 (configuration not stated)	10µM	-[10.9 µM]	20µM	.	.
Cc1ccc2[nH]c(=O)c(-c3nc4cc(C)ccn4c3NCc3ccco3)cc2c1	-	-	-	15.8µM	-
CCOc1ccc(N2Cc3ccccc3C2)cc1	?	-	12.6µM	15.8µM	10µM
Nc1nc(SC/C=C\c2ccccc2)c2[nH]cnc2n1	-[9.22 µM]	-[10.9 µM]	-[9.22 µM]	-[11.4 µM]	-[11.4 µM]
Cc1ccc2c(c1)c(C)c(C)n2CC(O)CN1CCOCC1 (configuration not stated)	-	-	-	-	-
Cc1ccc(O)c(NC(=O)CCS(=O)(=O)c2nc(-c3cccs3)cc(C(F)(F)F)n2)c1	?	-[10.9 µM]	?	.	.
SMILES	p53ts 39C tox	Imprint erasure	p53ts 32C tox	Tau fil binding	Luciferase inh
O=C(Cn1ncc2c3ccccc3n(Cc3ccccc3F)c2c1=O)NC1CCCCCC1	7.94µM	-[10.9 µM]	-	.	.
COc1ccc(C/C(O)=C(\C#N)c2nc3ccccc3s2)cc1	12.6µM	-	?	-	-
Cc1ccc(-c2cn3c(n2)CCCC3)cc1	-	-	-	-	-
CCCCNC(=O)C(c1ccc(OCC(=O)OC)c(C(=O)OC)c1)N(CCc1ccccn1)C(=O)CCCCCN1C(=O)NC(c2ccc(-c3ccccc3)cc2)C(C(=O)OCc2ccccc2)=C1C (configuration not stated)	-	-	?	-	.
COc1ccc(C2C3=C(CC(C)(C)CC3=O)Oc3ncn(Cc4ccco4)c(=N)c32)cc1 (configuration not stated)	-	-	-	16µM	-
CCOc1cc(C)c(S(=O)(=O)NC2CCCCC2)cc1C	-	-	-	10µM	-
COc1cc2c(cc1NCc1ccccn1)oc1ccccc12	-	-	-	32µM	-
Cc1ccc(-n2ncc3c(NCCO)ncnc32)cc1Cl	15.8µM	-[10.9 µM]	-	.	.
CCCCN(CCCNC(=O)c1cc(Nc2ccc(OC)c(OC)c2)nc2ccccc12)Cc1ccccc1	12.6µM	-[10.9 µM]	-	.	.

Screening results from PubChem BioAssay.
